In PubChem BioAssay (NCATS):
Where “and” joins values, the source holds several entries; their conditions need not be identical. Equal entries are not always repeated. Inconclusive results are not listed. A number with no mark means an inactive call. Calls of active or inactive are those of the source. Calls come from the whole dose curve; as a rule, active = well fitted inhibition curve with a large enough effect; inconclusive = small, poorly fitted or top-dose-only effect; inactive = flat fitted curve, though single readings scatter.

tested on: CRL-7250; assay: Cytotoxic Profiling of Annotated Libraries Using Quantitative High-Throughput Screening (AID 1296008); conditions: Five cell lines viability, CellTiter-Glo ATP luminescence, 48-72 h; max response: stronger effect = lower value; note: nearly all actives have a fitted effect of over 60% in size
In short: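 Cells exposed to compounds for 48 or 72 hr at 37 degrees Celsius. Viability read as ATP-coupled luminescence with CellTiter-Glo after 10 min at room temperature.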
% is set by controls: 0 for no effect and ±100 for the full control effect.

Row | Compound | outcome | max response
1 | CCc1c(C(=O)C(N)=O)c2c(OCC(=O)OC)cccc2n1Cc1ccccc1 | inactive | 
2 | CCN1C[C@]2(COC(=O)c3ccccc3N3C(=O)C[C@H](C)C3=O)CC[C@H](OC)[C@@]34[C@@H]5C[C@H]6[C@H](OC)[C@@H]5[C@](O)(C[C@@H]6OC)[C@](O)([C@@H](OC)[C@H]23)[C@@H]14 |  | -0.686%
3 | CC(C)(O)[C@H]1O[C@H]2CC[C@@]3(C)[C@@](O)(CC[C@H]4Cc5c([nH]c6ccccc56)[C@@]43C)C2=CC1=O |  | -14.1%
4 | CCN1C[C@]2(OC(=O)c3ccccc3NC(C)=O)CC[C@H](OC)[C@@]34[C@@H]2C[C@@H]([C@@H]13)[C@@]1(O)C[C@H](OC)[C@H]2C[C@@H]4[C@]1(O)[C@H]2OC |  | -8.79%
5 | CN1[C@H]2C[C@H](OC(=O)[C@H](CO)c3ccccc3)C[C@@H]1[C@@H](O)C2 |  | -1.08%
6 | C=CC(C)(C)c1[nH]c2cccc3c2c1C[C@@H]1[C@@H]3[C@@H](OC(C)=O)[C@H](C)CN1C |  | -2.45%
7 | Cc1cc(C(=O)CN2CCCC2)c(C)n1-c1ccc(F)cc1 |  | 1.13% and -6.04%
8 | O=C(O)c1ccnc2cc(C(OCCN3CCCCC3)c3ccccc3Cl)[nH]c12 (centres undefined) | inactive | 
9 | CCC(C)(OC(C)=O)C(=O)O[C@H]1[C@H](OC(C)=O)C[C@@H]2[C@@](C)([C@@H]3C[C@H]4C=CO[C@H]4O3)[C@H](C)C[C@H](OC(C)=O)[C@@]2(COC(C)=O)[C@@]12CO2 (some centres undefined) | inactive | 
